# Assay results from PubChem BioAssay AID485364 (National Center for Advancing Translational Sciences (NCATS), 2010).
# The whole screen tested about 360,000 compounds, of which about 11,000 (3.1%) were called active. About 4% were inconclusive and are not listed. The full list was thinned out, with actives kept by preference. A number with no mark means an inactive call. Calls come from the whole dose curve; as a rule, active = well fitted inhibition curve with a large enough effect; inconclusive = small, poorly fitted or top-dose-only effect; inactive = no such curve, though single readings can be large or run the other way.
# Target: Schistosoma mansoni thioredoxin glutathione reductase (TGR) (UniProt Q962Y6)
# Assay: qHTS Assay for the Inhibitors of Schistosoma Mansoni Peroxiredoxins; note: nearly all actives have a fitted effect of over 60% in size
# Conditions: purified TGR, DTNB reduction, TNB absorbance 405 nm; series mostly up to 114 µM; activity change, negative = inhibition: at the top concentration
# Outline: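 First, TGR (20 nM dispensed) and NADPH were mixed with compound. Second, a 15 min room-temperature incubation followed. Third, further NADPH and then DTNB were added to start the reaction. Finally, TNB absorbance was monitored kinetically.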
# % is set by controls: 0 for no effect and ±100 for the full control effect; potency is the fitted concentration of half-maximal effect.
Structure (SMILES),Potency,"activity change, negative = inhibition"
COc1ccc(Br)cc1CNC(=O)c1cc(=O)[nH]c2ccc(S(=O)(=O)N3CCCC3)cc12,–,-2.46%
COc1ccc(C2c3c(oc4ccccc4c3=O)C(=O)N2Cc2ccc3c(c2)OCO3)cc1 (centres undefined),–,4.84%
O=C(NN1C(=O)C2C3C=CC(C4CC34)C2C1=O)c1ccc(Cl)cc1 (centres undefined),–,19.2%
CCOc1ccc(N2C(=O)/C(=C/c3ccc(C)o3)N(C)C2=S)cc1,28.2 µM (active),–
CC1CCCN(c2cc3c(cc2F)c(=O)c(S(=O)(=O)c2cccc(Cl)c2)cn3Cc2ccccc2)C1 (centres undefined),–,-1.38%
O=C1C(=O)N(CCN2CCOCC2)C(c2ccccn2)/C1=C(/O)c1ccc(Cl)cc1 (centres undefined),20 µM (active),–
CCOC(=O)c1c(NC(=O)COc2cc(C)ccc2C(C)C)sc(C)c1C,–,-1.77%
COC(=O)C(NC(C)=O)(Nc1nc2c(s1)CCCC2)C(F)(F)F (centres undefined),50.1 µM (active),–
CC(C)(O)C(=O)NN(C(=O)c1ccccc1)c1cccc(Br)c1,–,1.33%
CCN(CC)c1ccc(C(=O)NNC(=O)CCc2nc3ccccc3c(=O)[nH]2)cc1,–,1.8%
CCOc1ccc(N(C)S(=O)(=O)c2cc(-c3cnc(C)o3)ccc2OC)cc1,–,-9.5%
COc1ccc(-c2c3c(=O)n(C)c(=O)n(C)c3cn2NC(C)=O)cc1,–,0%
Cc1ccc(-c2ccc(CCC(=O)O)n2-c2ccc(C(N)=O)cc2)cc1,12.6 µM (active),–
Cc1ccccc1CN1C[C@@H]2C[C@@H](c3ccc4nsnc4c3)N3CCC[C@@]23C1=O,–,-34%
Cc1ccc(CSCC(=O)N(C)CC(=O)Nc2ccc(C)cc2)cc1,–,-1.39%
COC(=O)c1ccccc1SC1CC(=O)N(c2cccc(C)c2)C1=O (centres undefined),50.1 µM (active),–
O=C(CC1C(=O)N(c2ccccc2)C(=O)N1CCc1cccs1)Nc1ccc(F)cc1 (centres undefined),–,-4.99%
CC1CC(C)CN(C(=O)CSc2ccsc2[N+](=O)[O-])C1 (centres undefined),–,-19.5%
O=C(OCc1cc(Cl)ccc1OC(F)F)c1cccnc1,–,-4.95%
COc1ccc(CCNC(=O)c2ccc(CSCc3ccc(C)cc3)o2)cc1OC,–,-18.8%
CCn1c(=O)c(=O)[nH]c2c(=O)oc3ccc(S(=O)(=O)Nc4ccc(OC)cc4)cc3c21,35.5 µM (active),–
COc1ccc(CNC(=O)COCc2cc(-c3cccs3)on2)cc1OC,–,8.12%

Structure (SMILES),Potency,"activity change, negative = inhibition"
CCOC(=O)CSc1ccccn1,–,2.94%
CCCCS(=O)(=O)c1oc(-c2cccs2)nc1S(=O)(=O)c1ccccc1,0.501 µM (active),–
Fc1ccc(N2CCN(Cc3ccc4c(c3)OCO4)CC2)cc1,–,8.45% [at 11.4 µM]
O=C(c1cccc(Br)c1)N1CCN(Cc2cc(=O)n3nc(-c4ccccc4)sc3n2)CC1,–,12.5%
CCOC(=O)c1cccc(NS(=O)(=O)c2cc(-c3cnc(C)o3)ccc2OC)c1,–,-1.22%
CCC(C(=O)Nc1cc(OC)ccc1OC)n1c(=O)c(C(F)(F)F)nc2ccccc21 (centres undefined),–,9.99%
O=C(CNC(=O)c1ccccc1)Oc1ccc([N+](=O)[O-])cc1,11.2 µM (active),–
Cc1ccc2[nH]c3c(=O)n(CC(=O)NC(C)C)ncc3c2c1,–,-3.07%
CCOc1ccccc1NC(=O)C1CCCN(S(=O)(=O)c2cn(C)cn2)C1 (centres undefined),–,1.19%
CCCc1nn2c(=O)cc(COC(=O)c3ccc(NC(=O)C(C)Oc4ccccc4)cc3)nc2s1 (centres undefined),–,-1.34%
CCOc1ccccc1C(=O)NCc1ccc2c(c1)CCN2C(=O)c1ccc(F)cc1,–,0.127%
CCCCCn1c(CCCNC(=O)c2ccccc2OC)nc2ccccc21,–,-3.99%
NC(=O)c1ccsc1NC(=O)c1ccco1,44.7 µM (active),–
COc1cccc(S(=O)(=O)NCc2ccc(C(=O)NCc3ccccn3)cc2)c1,–,-21.9%
CC1CN(S(=O)(=O)c2ccc(C(=O)Nc3sccc3C(N)=O)cc2)CC(C)O1 (centres undefined),–,-7.24%
O=C(NC1CCCCC1)C1c2ccccc2C(=O)N1Cc1ccco1 (centres undefined),39.8 µM (active),–
O=C(Nc1ccccc1Cl)N1CCC(CN2CCCC2)CC1,–,-14.6%
O=C(CSc1cn(CC(=O)N2CCOCC2)c2ccccc12)Nc1ccccc1,–,11.4%
NS(=O)(=O)c1ccc(NC(=S)Nc2ccc(Br)c(Cl)c2)cc1,–,-19.3%
COC(=O)c1ccc(-c2noc(CN(Cc3ccccn3)CC3CCCO3)n2)cc1 (centres undefined),–,7.28%
CCN(CC)CCNC(=O)CN1N=C(c2ccc(OC)cc2)CCC1=O,–,0.497%
O=C(NCCc1ccc(Cl)cc1)c1ccc2nc(CCc3ccccc3)oc2c1,–,11.9%

Structure (SMILES),Potency,"activity change, negative = inhibition"
CCOC(=O)c1ccc(NC(=O)CCS(=O)(=O)c2ccc3c(c2)oc(=O)n3C)cc1,–,8.54%
COc1ccc(-c2nc(CS(=O)CC(=O)NCc3cccnc3)c(C)o2)cc1OC (centres undefined),–,-36%
COc1ccc(N2CCN(S(=O)(=O)c3ccc4c(c3)NC(=O)C(C)C(=O)N4)CC2)cc1 (centres undefined),–,-0.727%
CCN(CC)S(=O)(=O)c1ccc2c(c1)c(=O)c(C(=O)N1CCN(c3cccc(Cl)c3)CC1)cn2C,–,-3.45%
CC1=Nc2cc(C(=O)NCc3ccc(C)cc3)ccc2Sc2ccc(Cl)cc21,–,-3.91%
C/C(=N\NC(=O)c1cc(-c2ccc(O)cc2)nc2ccccc12)c1cccnc1,–,3.85%
Cc1oc2ccc(O)c(CN3CCCCC3)c2c1C(=O)Nc1cccc(C(F)(F)F)c1,–,9.2%
CCOC(=O)C1CCN(C(=O)CSc2c3c(nc4ccc(Cl)cc24)CCCC3)CC1,–,-4.41%
CCOC(=O)N1CCN(CC(=O)c2ccc3c(c2)CCN3)CC1,–,0.36%
Oc1ccc(-c2nc3ccc(Cl)cn3c2Nc2ccc3c(c2)OCO3)cc1,–,-0.513%
O=C(NC(=S)Nc1cccc2c(O)cccc12)c1cccc(Br)c1,–,-23.3%
COc1cccc(N2C(=O)C3CCCN3C2c2ccc(F)cc2)c1 (centres undefined),–,0.707%
CC(=O)N1c2ccccc2CC1C(=O)N1CCN(c2ccc(F)cc2)CC1 (centres undefined),–,1.54%
CCCCc1ccc(NC(=S)NCCCN2CCOCC2)cc1,50.1 µM (active),–
CCC(c1nnnn1Cc1ccco1)N(Cc1cc2cc(OC)ccc2[nH]c1=O)C1CCCCC1 (centres undefined),12.6 µM (active),–
CCN(CC(=O)NC(=O)NCc1ccccc1)Cc1nc2ccccc2c(=O)[nH]1,89.1 µM (active),–
COc1cccc(NC(=O)COC(=O)CCOc2ccccc2OC)c1,–,-7.41%
COc1ccc(C(=O)CSc2nnc(COc3ccccc3)n2Cc2ccco2)cc1,39.8 µM (active),–
CCOc1ccc2nc(N3CCC(C(=O)Nc4cc(C)ccc4C)CC3)sc2c1,–,4.2%
CC(=O)c1cccc(NC(=O)c2nc(-c3ccccc3)n(-c3cccc(C)c3)n2)c1,–,-6.73%
